# Assay outcomes deposited in PubChem by National Center for Advancing Translational Sciences (NCATS).
# Rows were chosen to be rich in hits. Some 20% of all compounds tested hit in one or more screens of this group.
# Shiga toxin inh: A qHTS for Small Molecule Inhibitors of Shiga Toxin | Vero cells, Shiga toxin protein synthesis inhibition reporter | inhibition, % at 38.7 µM | 290,000 tested, 9.2% active; in the data active means inhibition mostly above about 28%, no sharp cut-off; inactive means mostly below about 43%; further: 0% is about no effect
# Pf growth 48h: Primary qHTS for delayed death inhibitors of the malarial parasite plastid, 48 hour incubation; Potency, µM (doses to about 28.7 µM), for the others: top-dose activity change, negative = inhibition, actives largely listed as inhibitors; 310,000 tested, 5.9% active; P. falciparum luciferase growth in erythrocytes, 48 h; AID 504832, 2011; further: potency means the concentration at half of the fitted maximal effect; on the % scale 0 is the no-effect control and ±100 the full control effect
#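 Compounds are pin-transferred into medium, infected erythrocytes (2% hematocrit, 0.1% parasitemia final) are added, and plates sit one parasite generation at 37 C in 5% CO2. Detection reagent is then added and luminescence measured.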
# CHX counter: Cycloheximide Counterscreen for Small Molecule Inhibitors of Shiga Toxin; cell reporter, cycloheximide protein synthesis inhibition counterscreen; max response, %; 300,000 tested, 12% active; in the data active means max response mostly above about 13%, no sharp cut-off; inactive means mostly below about 14%; further: read at 38.3 µM for the half of the compounds with a filed dose; 0% is about no effect
# HCMV antiviral: qHTS Assay for inhibitors of the human cytomegalovirus (HCMV). HFF cells, HCMV-luciferase reporter, 72 h; stronger effect = lower value. activity change, negative = inhibition, % at 57.5 µM. 410,000 tested, 4.5% active; in the data active means activity change below about -60%; inconclusive means no clear call, values can overlap the other calls; inactive means above about -39%; further: on the % scale 0 is the no-effect control and ±100 the full control effect
#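 Screen run at 2 compound doses on HFFs infected with reporter HCMV, MOI 1 PFU/cell. Luciferase activity from cell lysates at 72 h post infection gave inhibition relative to buffer-only and Salinomycin wells.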
# Pf growth 96h: Primary qHTS for delayed death inhibitors of the malarial parasite plastid, 96 hour incubation; 320,000 tested, 6.9% active; P. falciparum luciferase reporter growth, 96 h; Potency, µM (titrated, usually from 28.7 µM), without a hit: at the top dose activity change, negative = inhibition, usual class: inhibitors; further: potency means the concentration at half of the fitted maximal effect; on the % scale 0 is the no-effect control and ±100 the full control effect
#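 Two parasite generations (96 h, 37 C, 5% CO2) of compound exposure in infected erythrocytes (0.05% parasitemia, 2% hematocrit). Luciferase-reporter P. falciparum; decreased luminescence indicates inhibited growth, aimed at apicoplast-acting delayed death.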
# * = called active by the depositor; i = inactive; u = inconclusive; x = not tested or not shown; + = active, no number; [ ] = dose if it differs, or a comment. Unless noted, the call rests on the fitted dose curve; in most records, active means well fitted inhibition curve with a large enough effect; inconclusive means small, poorly fitted or top-dose-only effect, or another doubt; inactive means no such curve, though single readings can be large or run the other way.
SMILES,Shiga toxin inh,Pf growth 48h,CHX counter,HCMV antiviral,Pf growth 96h
O=C(O)c1cccc(Cn2c(Cl)c(/C=N/NC(=O)c3ccco3)sc2=O)c1,26.8*,-8.3%,33.4*,26.5,-13.0%
Cc1cc(N2C(=O)C(O)=C(C(=O)c3cc4ccccc4o3)C2c2ccc(Br)cc2)no1 (configuration not stated),22.8,u,42.2*,0.0,u
CN1C(=O)N(CC(=O)N2CCN(S(=O)(=O)c3ccc4c(c3)CCC4)CC2)C(=O)C12CCCCC2,x,3.0%,x,-7.4,35.2%
CN1CCCC(OC(=O)c2ccc(C(C)(C)C)cc2)C1 (configuration not stated),28.3,u,17.8*,-0.9,i
COC(=O)C1=C(c2cccc(OCc3ccccc3)c2)C[C@@H]2CC[C@H]1N2C(=O)NCc1ccc(C(F)(F)F)cc1,x,13.1µM*,x,u,5.22µM*
COc1ccc(OC)c(NC(=O)c2cn3c4c(ccc(Cl)c4c2=O)OC(C)C3)c1 (configuration not stated),x,x,x,-1.0,x
CC(C)OCCCNc1nc2c(cnn2C)c(=O)[nH]1,x,x,x,-13.2,x
CC(C)OCCCNC(=O)c1c2c(nc3ccccc13)C(=O)N(C1CCCCC1)C2,x,x,x,4.0,x
CCN(CC)S(=O)(=O)c1cccc(-c2nnc(SCCOc3ccc(Cl)cc3)o2)c1,4.0,-23.9%,-4.4,-19.2,10.4µM*
CCOC(=O)N1CCN(c2ccc(S(=O)(=O)N(Cc3ccccc3)Cc3ccccc3)cn2)CC1,-4.0,13.1µM*,-0.8,-90.3*,-29.4%
CN(C)c1ccc(/C=c2\sc3n(c2=O)CCCN=3)cc1,12.8,43.0%,25.2*,-35.5,-3.6%[5.75 µM]
Cc1cccc(-c2ocnc2C(=O)Nc2ccccc2NC(=O)c2ccccn2)c1,-3.5,u,1.4,-97.7*,u
Cc1ccc(OCC(=O)Nc2ccc(NC(=O)c3ccco3)cc2)c(C)c1,16.5,u,21.8,-37.4,u
O=C(Nc1ccc(S(=O)(=O)N2CCCC2)cc1)c1ccccc1,x,-29.6%,x,3.6,-10.3%
O=C1C2C3C=CC(C3)C2C(=O)N1CCN1CCN(S(=O)(=O)/C=C/c2ccccc2)CC1 (configuration not stated),24.3,-3.5%,-3.7,10.5,5.86µM*
CC(C)C[C@@H](CNCC(=O)[C@H](Cc1ccccc1)NC(=O)c1[nH]cnc1C(=O)N[C@@H](C)CN)NC(=O)c1nc[nH]c1C(=O)N[C@@H](C)C(=O)O,x,x,x,-2.0,x
O=C(c1ccc(CS(=O)c2ccccc2Cl)o1)N1CCN(C2CCCCC2)CC1 (configuration not stated),x,x,x,-100.6*,x
COc1cc(F)ccc1-c1csc(C(O)c2ccc(F)cc2)n1 (configuration not stated),x,x,x,47.0,x
O=C(O)c1ccc(N/N=C/c2ccc(-c3ccc(Cl)cc3Cl)o2)cc1,111.3*,66.2%,38.9*,-8.2,30.2%
CCC1(C)Cc2nc3sc(C(=O)O)c(N)c3cc2CO1 (configuration not stated),-15.8,0.0%,5.5,50.0,u
COc1cc(N2C(=O)C=CC2=O)ccc1N1C(=O)C=CC1=O,x,x,x,-75.9*,x
COc1ccc(N2CCN(C(=O)c3oc4c(c3C)C(=O)CCC4)CC2)cc1,-9.8,-5.4%,-4.6,-36.5,-1.1%
CCOc1cc(C(=O)NC(C)CC)cc(OCC)c1OCC (configuration not stated),-21.0,-0.1%,-2.7,-5.0,-4.1%
Cc1c(NC(=O)c2cccc(S(=O)(=O)N3CCOCC3)c2)c(=O)n(-c2ccccc2)n1C,-11.1,-2.7%,-3.1,-19.6,8.28µM*
CN(C1CCCCC1)S(=O)(=O)c1ccc(SCC(=O)C(C)(C)C)nc1,x,x,x,-30.8,x
SMILES,Shiga toxin inh,Pf growth 48h,CHX counter,HCMV antiviral,Pf growth 96h
Cc1ccc(-n2c(SCC(=O)NCCN3C(=O)CSC3=O)nnc2-c2cccc(C)c2)cc1,-6.9,u,-4.5,-31.3,u
CN(C)c1ccc(C(=O)N2CCC2(C)C(=O)O)cc1 (configuration not stated),x,x,x,-9.2,x
C[n+]1cccc2ccc3c(c21)OC(N)=C(C#N)C3c1ccccc1 (configuration not stated),10.6,3.7µM*,-2.5,-22.2,7.38µM*
COc1ccc(NC(=O)CSc2nc(-c3cc(OC)c(OC)c(OC)c3)[nH]c2-c2ccc(F)cc2)cc1,x,x,x,127.9,x
CCn1c(CSc2nnc(-c3ccc4c(c3)OCO4)o2)nc2cc(S(=O)(=O)N(C)C)ccc21,5.1,u,3.0,-82.4*,x
CCn1c(Oc2ccccc2)nc2c1c(=O)n(C)c(=O)n2C,x,30.5%,-1.7,-60.1*,-24.3%
CC(C)(C)c1csc(NC(=O)c2ccccc2O)n1,39.3*,-2.6%,32.1*,-93.9*,16.8%
Cc1ccc(S(=O)(=O)Nc2ccc(Cl)cn2)cc1,x,-6.6%,-3.1,19.6,173.2%
CCOC(=O)N1CCC(NC(=O)CC2C(=O)NCCN2Cc2cccc(F)c2F)CC1 (configuration not stated),-32.8,12.2%,1.0,-17.1,u
CCNCCC(CCC(C)C)c1ccc2c(c1)OCO2 (configuration not stated),-10.9,u,-6.1,45.0,2.94µM*
COc1ccc(C(=O)N2CCC(c3nc(-c4ccc(S(=O)(=O)N5CCCC5)cc4)no3)CC2)cc1,x,x,x,-81.2*,x
Cc1noc(NS(=O)(=O)c2ccc(NC(=O)/C=C/c3ccc(C(C)C)cc3)cc2)c1C,16.0,32.9%,-2.0,4.9,10.4µM*
COP(=O)(OC)OC(c1ccc(Cl)cc1)P(=O)(OC)OC (configuration not stated),x,0.5%,x,-9.9,-16.5%
O=C(O/N=C1\CCCc2ccccc21)c1cccs1,69.8*,i,35.8*,-30.7,31.0%
O=C(c1cc(COc2ccc(F)cc2Cl)on1)N1CC[C@@H]2CCCC[C@H]2C1,-1.9,7.7%,15.2,11.9,82.0%
CC1=NN(c2nc(-c3ccc(C#N)cc3)cs2)C(=O)C1,53.4*,-4.3%,14.6,-16.8,6.0%
CC1=C(C(=O)O)N2C(=O)[C@@H](NC(=O)[C@@H](N)c3ccc(O)cc3)[C@@H]2SC1,x,5.7%[12.8 µM],x,x,3.2%[12.8 µM]
Cc1cs/c(=N\N=C\c2ccccc2)n1Cc1ccco1,50.9,-3.3%,22.6*,43.8,u
Cc1ccc(/C=C(\C#N)c2nc(-c3cc4c(ccc5ccccc54)oc3=O)cs2)cc1,x,x,x,8.9,x
Cc1c(Cl)c([N+](=O)[O-])nn1CCCC(=O)Nc1cccc(Cl)c1Cl,-9.0,15.7%,-2.5,-36.8,u
O=C(NCCc1ccccn1)c1cc(-c2ccc(Cl)c(Cl)c2Cl)nc2ccccc12,-1.2,u,-2.1,u,u
CC1CC(C)CN(C(=O)COC(=O)CNC(=O)C23CC4CC(CC(C4)C2)C3)C1 (configuration not stated),x,-12.6%,x,-25.8,12.7%
O=C(CSC1=NCCS1)Nc1ccc2ccccc2c1,116.8*,43.0%,35.8*,-29.7,42.8%
COc1cc2oc(=O)cc(-c3ccc(-c4ccc(O)cc4)cc3)c2c(OC)c1OC,i,x,6.0,u,x
CCc1cc(C(=O)NNC(=S)NC2CCCCC2)cs1,54.3*,152.7%,46.3*,25.2,-99.8%
